Source: PubChem BioAssay
Calls of active or inactive are those of the source.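 How the source made its calls: active means inhibition at or above 50% relative to wild type and mutant plate controls; inactive means inhibition below 50%.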

test: loss of swimming-algae plug formation – whole organism, Chlamydomonas reinhardtii, WT vs cilia-less mutant, absorbance, 96-well, primary screen (AID 463189); settings: Chlamydomonas reinhardtii gravitaxis, OD600 absorbance, 2 days; at 10 µM; hits give high values;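 further: 0% = wild type cc124 cells in DMSO and 100% = ciliumless bld1 mutant cells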

Row | SMILES | inhibition
1 | CC(C)NNC(=O)c1ccncc1 | 2.86% (inactive)
2 | COc1cc2c(c(OC)c1OC)-c1ccc(OC)c(=O)cc1[C@@H](NC(C)=O)CC2 | 4.38% (inactive)
3 | O=C(O)[C@@H]1C[C@@H](C(=O)O)N1 | -5.37% (inactive)
4 | CC1=C(/C=C/C(C)=C/C=C/C(C)=C/C(=O)Nc2ccc(O)cc2)C(C)(C)CCC1 | 1.68% (inactive)
